According to PubChem BioAssay AID1159580 (chemical genetic matrix, 2015):
“And” between values parts separate entries of the source, which are not always exact repeats. Equal entries are not always repeated. Screen size: about 5,500 compounds; about 2,000 (36%) were called active. Not shown: some 18% with an inconclusive outcome. Cut-off read from the data, not from the text of the source: active = normalized growth mostly below about 0.91 (no sharp cut-off); inconclusive = no clear call, values can overlap the other calls; inactive = mostly above about 0.92. The list shows a part of the results.

Assay: chemical genetic growth profiling, strain panel (AID 1159580);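 note: tested at 20 µM; growth read once vehicle control cultures reached saturation at 30 °C; 1 = growth at the plate median or of vehicle wells; lower values mean less growth of the strain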
Details: S. cerevisiae deletion strains, growth OD

Measured: normalized growth

OC(CCN1CCCC1)(c1ccccc1)C1CCCCC1 (centres undefined)
inactive: locus YAL021C, strain ccr4, stronger effect = lower value 0.994 | locus YAL026C, strain drs2, stronger effect = lower value 1 | locus YAL030W, strain snc1, stronger effect = lower value 0.986 | locus YBL061C, strain skt5, stronger effect = lower value 0.989 | locus YBR009C, strain hhf1, stronger effect = lower value 1 | locus YBR021W, strain FUR4, stronger effect = lower value 0.947 | locus YBR023C, strain chs3, stronger effect = lower value 0.987 | locus YBR171W, strain sec66, stronger effect = lower value 0.965 | locus YBR229C, strain ROT2, stronger effect = lower value 0.988 | locus YBR231C, strain swc5, stronger effect = lower value 0.977 | locus YBR279W, strain paf1, stronger effect = lower value 1 | locus YCL011C, strain gbp2, stronger effect = lower value 0.998 | locus YCL016C, strain dcc1, stronger effect = lower value 1.01 | locus YCL029C, strain bik1, stronger effect = lower value 0.985 | locus YCL061C, strain MRC1, stronger effect = lower value 0.976 | locus YCL069W, strain vba3, stronger effect = lower value 0.98 | locus YCR088W, strain abp1, stronger effect = lower value 0.976 | locus YDL005C, strain med2, stronger effect = lower value 0.984 | locus YDL035C, strain GPR1, stronger effect = lower value 0.994 | locus YDL040C, strain nat1, stronger effect = lower value 0.989 | locus YDL074C, strain BRE1, stronger effect = lower value 1.01 | locus YDL101C, strain DUN1, stronger effect = lower value 0.995 | locus YDL134C, strain PPH21, stronger effect = lower value 0.99 | locus YDL185W, strain tfp1, stronger effect = lower value 0.979 | locus YDL192W, strain arf1, stronger effect = lower value 0.986 | locus YDR001C, strain nth1, stronger effect = lower value 0.991 | locus YDR069C, strain doa4, stronger effect = lower value 0.986 | locus YDR101C, strain arx1, stronger effect = lower value 0.982 | locus YDR137W, strain rgp1, stronger effect = lower value 1.05 | locus YDR150W, strain NUM1, stronger effect = lower value 1 | locus YDR159W, strain sac3, stronger effect = lower value 0.991 | locus YDR162C, strain NBP2, stronger effect = lower value 0.995 | locus YDR195W, strain ref2 0.942 | locus YDR297W, strain sur2, stronger effect = lower value 0.978 | locus YDR318W, strain mcm21, stronger effect = lower value 0.973 | locus YDR334W, strain swr1, stronger effect = lower value 0.983 | locus YDR335W, strain msn5, stronger effect = lower value 0.981 | locus YDR388W, stronger effect = lower value 0.976 | locus YDR392W, strain spt3, stronger effect = lower value 1 | locus YDR502C, strain sam2, stronger effect = lower value 1 | locus YEL003W, strain gim4, stronger effect = lower value 0.975 | locus YEL037C, strain rad23, stronger effect = lower value 0.982 | locus YEL061C, strain CIN8 (second series), stronger effect = lower value 0.986 | locus YEL061C, strain CIN8, stronger effect = lower value 0.998 | locus YER015W, strain faa2, stronger effect = lower value 0.989 | locus YER016W, strain bim1, stronger effect = lower value 0.998 | locus YER110C, stronger effect = lower value 0.975 | locus YER111C, strain swi4, stronger effect = lower value 1 | locus YER155C, strain BEM2 (second series), stronger effect = lower value 0.946 | locus YER155C, strain BEM2, stronger effect = lower value 0.99 | locus YER167W, strain BCK2, stronger effect = lower value 0.992 | locus YFR010W, strain ubp6, stronger effect = lower value 0.976 | locus YGL078C, strain dbp3, stronger effect = lower value 0.985 | locus YGL086W, strain mad1, stronger effect = lower value 0.994 | locus YGL167C, strain pmr1, stronger effect = lower value 0.985 | locus YGL173C, strain kem1, stronger effect = lower value 0.972 | locus YGL227W, strain vid30, stronger effect = lower value 0.99 | locus YGL240W, strain doc1, stronger effect = lower value 0.963 | locus YGL248W, strain PDE1, stronger effect = lower value 0.996 | locus YGL253W, strain hxk2, stronger effect = lower value 1.01 | locus YGR078C, strain PAC10, stronger effect = lower value 0.998 | locus YGR135W, strain pre9, stronger effect = lower value 0.983 | locus YGR229C, strain SMI1, stronger effect = lower value 0.993 | locus YGR252W, strain gcn5, stronger effect = lower value 1.01 | locus YHR013C, strain ard1, stronger effect = lower value 1 | locus YHR027C, strain rpn1, stronger effect = lower value 0.991 | locus YHR030C, strain SLT2, stronger effect = lower value 0.987 and 1.02 | locus YHR079C, strain IRE1 (second series), stronger effect = lower value 0.977 | locus YHR079C, strain IRE1, stronger effect = lower value 1.02 | locus YHR094C, strain hxt1, stronger effect = lower value 0.975 | locus YHR129C, strain ARP1, stronger effect = lower value 1 | locus YHR142W, strain chs7, stronger effect = lower value 0.999 | locus YHR200W, strain rpn10, stronger effect = lower value 0.974 | locus YIL066C, strain RNR3, stronger effect = lower value 0.989 | locus YIL073C, strain SPO22, stronger effect = lower value 0.957 | locus YIL125W, strain kgd1, stronger effect = lower value 0.967 | locus YIR030C, strain dcg1, stronger effect = lower value 0.985 | locus YJL092W, strain hpr5, stronger effect = lower value 0.969 | locus YJL095W, strain BCK1 (second series), stronger effect = lower value 0.986 | locus YJL095W, strain BCK1, stronger effect = lower value 1 and 1.03 | locus YJL115W, strain asf1, stronger effect = lower value 0.987 | locus YJL129C, strain trk1, stronger effect = lower value 0.973 | locus YJL134W, strain LCB3, stronger effect = lower value 0.994 | locus YJL154C, strain vps35, stronger effect = lower value 0.991 | locus YJL164C, strain tpk1, stronger effect = lower value 1.01 | locus YJL166W, strain qcr8, stronger effect = lower value 0.952 | locus YJL168C, strain set2, stronger effect = lower value 0.974 | locus YJL187C, strain SWE1 (second series), stronger effect = lower value 0.989 | locus YJL187C, strain SWE1, stronger effect = lower value 0.996
